# Laboratory results: the OligoGym collection
# Target: TMEM109
# Test: pooled miR-30 sensor sort-seq; sequence = guide strand
# Conditions: shRNA
# Note: reference of the scale not given here.
row,Sequence,sensor-assay potency score (higher = more potent)
1,TCCCTCGCACAGATCGACCTAT,-0.902
2,TCGCACAGATCGACCTATCTGG,-0.204
3,TATTCTTCACATCATGTGCCAA,-0.456
4,TTTCTCTGTTTCTCTTGGCTAG,-0.388
5,TCTGGGTCAAGACATCAACTGG,-1.37
6,TTCCACATCAAACCTGAACAGT,-0.603
7,TGTGATTCCACATCAAACCTGA,0.855
8,TTTGGTATGACACTGGCGGTGT,0.696
9,TTTAAAACCAACCAAGCACTGA,-0.265
10,TTGAACACATGCTTTCCCCATG,-0.916
11,TTTGAACACATGCTTTCCCCAT,-0.568
12,TGGGTCAAGACATCAACTGGGG,-0.224

# Target: TMEM110
# Test: as above
# Conditions: shRNA
row,Sequence,sensor-assay potency score (higher = more potent)
1,TTTTAAGTCACAGTAGTCTGGG,0.293
2,TTGGAAGTGTCTAAAAACCATA,-1.5
3,TTAAGTCACAGTAGTCTGGGGG,-0.231
4,TTCTTCTAGCTTAGCTTTCGTC,-0.864
5,TTTGTAGTGCAACTGAATGGGG,-0.728
6,TTAGCTTTCGTCTTCCCCTTTC,-0.779
7,TTCAGTGAGATCTGCTAGGTAT,0.113
8,TTTAAGTCACAGTAGTCTGGGG,0.109
9,TTGTAGTGCAACTGAATGGGGA,-0.276
10,TTTTTAAGTCACAGTAGTCTGG,-0.583
11,TTCTAGCTTAGCTTTCGTCTTC,-0.0536
12,TAAGTCACAGTAGTCTGGGGGC,0.0391

# Target: TMEM117
# Test: as above
# Conditions: shRNA
row,Sequence,sensor-assay potency score (higher = more potent)
1,TTAATCGGAGCAACTGACCAAA,-0.0675
2,TATCAGTGACCATCCAAGCTGT,-0.461
3,TTGTCTTGATTCTCCATGCGTG,-0.601
4,TATTACTGAATTTTGCATCTGT,1.08
5,TTGAACATCAGATACATGGGTC,0.48
6,TTTCACTGTATATATCTTCTGC,-0.0324
7,ATTTACATCAACATCTCCCATG,-0.907
8,TTTGTCTTGATTCTCCATGCGT,-0.0154
9,TTAGTGTGATTGGACCTCCATT,-1.69
10,TAGTAGATTCGTTCAACTGTGA,0.105
11,TTGAAGTCAGACCTGATGCAAA,-0.838
12,TACATCAACATCTCCCATGAAA,-1.02

# Target: TMEM130
# Test: as above
# Conditions: shRNA
row,Sequence,sensor-assay potency score (higher = more potent)
1,TATGTGTACAACCTTTAGTTAT,-1.54
2,TTCTGCTTCACAGCCCTCGTGG,-0.803
3,ATAGTTATAATAGACCACGGAG,-0.516
